Results from PubChem BioAssay (NCI).
This is part of a sample that, as a whole, favours compounds with a hit. Of some 83,000 tested, about 20% had one in any assay.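 Cell lines were cultured in 96-well plates, exposed to a single compound concentration, and assessed for percent growth 48 hours later.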 A number with no mark means an inactive call. Calls of active or inactive are those of the source. The calls were made as follows: active = growth percent below 10; inactive = the rest.

tested on: MDA-MB-468 breast; assay: NCI-60 one-dose screen, 48 h (100 = growth as untreated, 0 = no growth, -100 = all killed); settings: 10 µM unless noted

| SMILES | growth |
| --- | --- |
| COc1cc(CCC[P+](c2ccccc2)(c2ccccc2)c2ccccc2)cc2c1OCO2 | -22.7% (active) |
| CCN1C(=O)N(CC)C2Nn3c(s/c(=C\c4ccc(Cl)cc4Cl)c3=O)=NC21 (stereo not given) | 32.1% |
| CC(=O)OC1C=CC(OC(C)=O)O1 (stereo not given) | 101% |
| NC(=O)C1(Nc2ccc(Br)cc2)CCCC1 | 101% |
| CC1(C)OC(=O)C(=Cc2cccc(Br)c2)C(=O)O1 | 111% |
| C=C1CCC2C3(C)COC(c4ccc(NC(C)=O)cc4)OC3CCC2(C)C1C/C=C1/C(=O)OCC1O (stereo not given) | 19.3% |
| CC[C@]12C=CCN3CC[C@@]4(c5cc(NC(=O)COc6cc(O)c7c(=O)cc(-c8ccccc8)oc7c6)c(OC)cc5N(C)[C@H]4[C@@](O)(C(=O)OC)[C@@H]1OC(C)=O)[C@@H]32 | -74.6% (active) |
| CC(=O)C1=C(C)NC(SCc2nnc(-c3ccc(C)cc3)o2)=NC1c1ccc(F)cc1 (stereo not given) | 93.4% |
| CCCCCCCC/C=C\CCCCCCCCOc1ccc(CC(=O)NCC[N+]2(C)CCOCC2)cc1 | 43.9% |
| C/C(Cc1ccc(Cl)cc1)=C(\c1ccc(OCCCN(C)C)cc1)c1ccc(OC(=O)Cc2ccccc2)cc1 | 111% |
| O=C1Nc2c(ccc(Cl)c2Cl)/C1=C/c1ccccn1 | 50.6% |
| Cc1cc(N2CCN(CC(=O)Nc3ccc4c(ccn4Cc4ccccc4)c3)CC2)nc(N2CCCCCC2)n1 | 13.1% |
| O=C(Nc1ccc(Oc2cccc(Cl)c2)c(Cl)c1)c1cnccn1 | 0.426% (active) |
| O=C1N/C(=C\c2ccccc2)c2ncccc21 | 96.2% |
| CCCCN1CCCC[C@@H]1C(=O)N[C@H](C(=O)N(C)[C@H](CCc1nc(C(=O)N[C@@H](Cc2ccccc2)C[C@H](C)C(=O)OC)cs1)C(C)C)C(C)C | 22.3% |
| NC(=N\N=C/c1ccc(Cl)cc1Cl)/C(N)=N\N=C/c1ccc(Cl)cc1Cl | 62.8% |
| CCOC(=O)c1cc(C(=O)c2cc(OC)c(OC)c(OC)c2)n2ncccc12 | -11.5% (active) |
| CSc1ccc(OC(C)=O)cc1C | 93.8% |
| COC1/C=C/OC2(C)Oc3c(C)c(O)c4c(O)c(c(/C=N/Nc5ccc([N+](=O)[O-])cc5[N+](=O)[O-])c(O)c4c3C2=O)NC(=O)C(C)=C/C=C/C(C)C(O)C(C)C(O)C(C)C(OC(C)=O)C1C (stereo not given) | -54.5% (active) |
| CN=S(=O)(NC(=O)c1ccc(Cl)cc1Cl)c1ccc(Br)s1 (stereo not given) | 88.3% |

| SMILES | growth |
| --- | --- |
| COc1ccc(Nc2ncccc2NC(=O)c2cn(Cc3cccc(Oc4ccccc4)c3)nn2)cc1 | 89.8% |
| N#Cc1c(N)n2c(nc1=Nc1ccc(Cl)cc1)sc1cc(Cl)ccc12 | 22.5% |
| CN(C)CCCC1(c2ccc(F)cc2)OCc2cc(-c3csc4ccccc34)ccc21 (stereo not given) | -68.5% (active) |
| CCCc1n(Cc2ccc3ccccc3n2)cc[n+]1Cc1ccc2ccccc2c1 | -28.4% (active) |
| COc1cc2c(cc1OC)C(=O)OC2 | 97.1% |
| Cc1cc2c(C)c3cc(C)c(N)cc3nc2cc1N | -5.78% (active) |
| COc1cc([C@@H]2c3cc4c(cc3[C@H](OC3OC5COC(c6ccccc6)OC5C(O)C3O)[C@H]3COC(=O)[C@H]23)OCO4)cc(OC)c1OC (stereo not given in full) | 17.5% |
| COc1ccc(-c2cc(-c3ccc(Nc4nc(Nc5ccccc5)nc(Nc5ccc(Cl)cc5)n4)cc3)nc(N)n2)cc1 | 87.4% |
| O=C(Nc1ccc(-c2nc(-c3cccc(O)c3)c(-c3ccnc(Br)c3)[nH]2)cc1)c1ccccc1 | 7.45% (active) |
| COCCn1c(-c2csc(-c3cn(C)c4ccc(OC)cc34)n2)cc2cccnc21 | 37.9% |
| COc1ccc(OC)c(-c2nc(SCC(=O)c3ccc(Br)cc3)nc(Nc3ccc(S(N)(=O)=O)cc3)c2C#N)c1 | 43.9% |
| CC(C)(C)OC(=O)NCCc1ccc(N=C=S)cc1 | 60.6% |
| COc1cccc(-c2cn3c(ccc4ccccc43)n2)c1 | 34.2% |
| O=C(O)CCCC(=O)O | 94.9% |
| CC(C)(C)CC(C)(C)Nc1c(-c2ccncc2)nc2cnccn12 | 87.5% |
| COc1ccc(CNc2c3ccccc3nc3ccccc23)cc1 | 27.1% |
| Cc1cc(-c2ccc(N=Nc3c(S(=O)(=O)O)cc4cc(S(=O)(=O)O)cc(O)c4c3O)c(C)c2)ccc1N=Nc1c(S(=O)(=O)O)cc2cc(S(=O)(=O)O)cc(O)c2c1O | 109% |
| COc1ccc(-c2nn(-c3cccc(NC(=O)c4ccc5c(c4)OCCO5)c3)cc2-c2ccncc2)cc1Cl | 26.2% |
| CC(=O)Nc1ccc(C(=O)/C=C/c2ccc(N(C)C)cc2)cc1 | 95.6% |
| COc1cccc(-c2nn(-c3ccccc3)cc2-c2ccnc(NCCNS(=O)(=O)c3ccc(C(F)(F)F)cc3)c2)c1 | 9.78% (active) |
